Data taken from PubChem BioAssay (NCATS).
Records with an inconclusive call do not appear. Activity calls are given as the source filed them. Unless noted, calls come from the whole dose curve; as a rule, active = well fitted curve in the direction sought with a large enough effect; inconclusive = small, poorly fitted or top-dose-only effect, or another doubt; inactive = no such curve, though single readings can be large; an effect the other way counts as inactive or inconclusive.

Experiments:
[1] = molecular target: Lysosomal acid glucosylceramidase (Homo sapiens) (UniProt P04062); assay: Glucocerebrosidase-p2 (AID 348; in the data active = potency below about 10 µM; note: potency is the fitted concentration of half-maximal effect); conditions: purified GBA, blue fluorogenic substrate, 40 min
Lysosomal acid glucosylceramidase (Homo sapiens), sequence (P04062 whole entry, looked up): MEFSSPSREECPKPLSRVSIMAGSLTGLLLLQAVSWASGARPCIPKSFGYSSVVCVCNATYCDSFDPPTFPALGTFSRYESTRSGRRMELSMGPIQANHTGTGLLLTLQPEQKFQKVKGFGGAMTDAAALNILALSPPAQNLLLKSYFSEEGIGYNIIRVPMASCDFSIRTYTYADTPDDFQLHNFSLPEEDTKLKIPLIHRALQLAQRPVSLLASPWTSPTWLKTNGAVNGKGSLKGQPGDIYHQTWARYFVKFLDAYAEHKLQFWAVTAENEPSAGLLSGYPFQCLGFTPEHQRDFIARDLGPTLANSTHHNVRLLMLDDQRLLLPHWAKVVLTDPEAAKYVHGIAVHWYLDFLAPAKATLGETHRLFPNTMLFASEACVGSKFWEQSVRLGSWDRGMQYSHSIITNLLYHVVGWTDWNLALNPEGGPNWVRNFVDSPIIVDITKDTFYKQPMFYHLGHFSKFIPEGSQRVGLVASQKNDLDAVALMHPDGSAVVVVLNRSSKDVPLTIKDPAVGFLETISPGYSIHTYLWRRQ
Procedure, shortened: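 Compounds titrated from 0.6 nM upwards against 0.2 nM enzyme in pH 5.9 citric acid/KH2PO4, taurocholate, tween-20; blue fluorogenic substrate 80 uM, 40 min room temperature, stopped and read Ex 365/Em 440 for AC50.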

[2] = AP1 Signaling Pathway (AID 357; active = well fitted curve in either direction with a large enough effect, not every such curve was filed as active;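 note: ME-180 reporter cells stimulated with EGF at its EC50 level; % is set by controls: 0 for no effect and ±100 for the full control effect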); conditions: ME-180 AP-1-bla reporter, EGF-induced, beta-lactamase ratio, 5 h; at 7.69 µM (top of the series) unless noted
Procedure, shortened: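 A ratiometric CCF4 readout (405 nm excitation; 460 and 530 nm emission) quantified AP-1-driven beta-lactamase in ME-180 cells after 5 h with compound and EC50 EGF; AC50 values were derived for activators and inhibitors.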

[3] = Stat Signaling Pathway (AID 446; active = well fitted curve in either direction with a large enough effect, not every such curve was filed as active;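 note: ME-180 cervical cancer cells given 40 pM IL-6 alongside compound; SIE-controlled beta-lactamase reporter measured as 460/530 nm FRET emission ratio; % is set by controls: 0 for no effect and ±100 for the full control effect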); conditions: ME-180 SIE beta-lactamase reporter, IL-6 stimulated, 5 h; at 7.69 µM (top of the series) unless noted
Procedure, shortened: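 ME-180 SIE-bla cells; overnight plating; cpd + IL-6 40 pM, 5 h, 37 C; LiveBLAzer 2.5 h RT; 460/530 nm emission ratio. Normalized to 300 pM IL-6 and 125 nM JAK inhibitor controls.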

[4] = molecular target: Glucocorticoid receptor (Homo sapiens) (UniProt P04150); assay: GR-GFP Redistribution (AID 450;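 active = compounds whose dose series gives a full or clear partial fitted curve of increased nuclear translocation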; note: potency is the fitted concentration of half-maximal effect); conditions: U2OS GR-GFP nuclear translocation, laser cytometry, 2 h
Glucocorticoid receptor (Homo sapiens), sequence (P04150 whole entry, looked up, the tested form may be a part): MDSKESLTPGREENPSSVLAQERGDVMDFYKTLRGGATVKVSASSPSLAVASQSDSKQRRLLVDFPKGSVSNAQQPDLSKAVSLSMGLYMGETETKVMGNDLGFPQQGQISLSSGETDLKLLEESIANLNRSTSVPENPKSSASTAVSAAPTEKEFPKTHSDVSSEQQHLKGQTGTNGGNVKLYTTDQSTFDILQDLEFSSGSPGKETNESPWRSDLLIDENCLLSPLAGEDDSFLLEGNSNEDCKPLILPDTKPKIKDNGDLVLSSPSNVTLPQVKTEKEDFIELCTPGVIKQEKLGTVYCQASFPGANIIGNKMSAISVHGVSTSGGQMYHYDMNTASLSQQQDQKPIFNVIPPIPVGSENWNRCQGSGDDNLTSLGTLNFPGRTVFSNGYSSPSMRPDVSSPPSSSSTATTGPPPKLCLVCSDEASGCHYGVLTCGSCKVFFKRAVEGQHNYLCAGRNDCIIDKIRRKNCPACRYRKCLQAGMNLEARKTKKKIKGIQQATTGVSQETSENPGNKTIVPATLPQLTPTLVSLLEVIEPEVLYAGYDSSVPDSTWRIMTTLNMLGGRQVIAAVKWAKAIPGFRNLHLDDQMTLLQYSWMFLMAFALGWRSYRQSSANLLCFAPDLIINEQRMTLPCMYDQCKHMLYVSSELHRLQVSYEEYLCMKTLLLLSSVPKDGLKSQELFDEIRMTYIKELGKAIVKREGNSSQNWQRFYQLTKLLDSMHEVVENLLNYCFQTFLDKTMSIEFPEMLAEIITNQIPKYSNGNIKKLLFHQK

[5] = molecular target: Glucocorticoid receptor (Homo sapiens) (UniProt P04150); assay: GR-EFC Redistribution (AID 451; calls by dose curve; note: potency is the fitted concentration of half-maximal effect); conditions: CHO-K1 GR-EFC translocation, beta-gal luminescence, 2 h
Procedure, shortened: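 CHO-K1 cells stably expressing nuclear-localized β-gal enzyme acceptor and GR fused C-terminally to the enzyme donor fragment; ligand-driven nuclear translocation restores β-gal by complementation. Compounds titrated up to 46 uM final, 2 h at 37 °C; luminescence read.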

[6] = molecular target: Mitogen-activated protein kinase 10 (Mus musculus) (UniProt Q61831); assay: JNK3 AlphaScreen Assay (AID 530; active = well fitted curve in either direction with a large enough effect, not every such curve was filed as active;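 note: kinase came from lysate of stimulated human HepG2 cells; signal reports phosphorylation of biotinylated GST-cJun 1-79 at Ser73 with 10 µM ATP; % is set by controls: 0 for no effect and ±100 for the full control effect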); conditions: JNK3 lysate, c-Jun phosphorylation; series mostly up to 57.1 µM
Procedure, shortened: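 Inhibitors reduce antibody binding to phosphorylated biotin-cJun, lowering AlphaScreen luminescence. Lysates from HepG2 cells pre-activated by IL-1beta plus TNF-alpha supplied JNK3; compounds were titrated.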

[7] = molecular target: 3',5'-cyclic-AMP phosphodiesterase 4B (Homo sapiens) (UniProt Q07343); assay: qHTS Assay for Inhibitors of PDE-IV (AID 607; active = well fitted activation curve with a large enough effect in the main read-out, with a control signal flat, not every such curve was filed as active; note: % of control where 0% means no effect); conditions: HEK293 ACTOne CNG channel cells, membrane potential fluorescence; series mostly up to 22.9 µM
3',5'-cyclic-AMP phosphodiesterase 4B (Homo sapiens), sequence (Q07343 whole entry, looked up): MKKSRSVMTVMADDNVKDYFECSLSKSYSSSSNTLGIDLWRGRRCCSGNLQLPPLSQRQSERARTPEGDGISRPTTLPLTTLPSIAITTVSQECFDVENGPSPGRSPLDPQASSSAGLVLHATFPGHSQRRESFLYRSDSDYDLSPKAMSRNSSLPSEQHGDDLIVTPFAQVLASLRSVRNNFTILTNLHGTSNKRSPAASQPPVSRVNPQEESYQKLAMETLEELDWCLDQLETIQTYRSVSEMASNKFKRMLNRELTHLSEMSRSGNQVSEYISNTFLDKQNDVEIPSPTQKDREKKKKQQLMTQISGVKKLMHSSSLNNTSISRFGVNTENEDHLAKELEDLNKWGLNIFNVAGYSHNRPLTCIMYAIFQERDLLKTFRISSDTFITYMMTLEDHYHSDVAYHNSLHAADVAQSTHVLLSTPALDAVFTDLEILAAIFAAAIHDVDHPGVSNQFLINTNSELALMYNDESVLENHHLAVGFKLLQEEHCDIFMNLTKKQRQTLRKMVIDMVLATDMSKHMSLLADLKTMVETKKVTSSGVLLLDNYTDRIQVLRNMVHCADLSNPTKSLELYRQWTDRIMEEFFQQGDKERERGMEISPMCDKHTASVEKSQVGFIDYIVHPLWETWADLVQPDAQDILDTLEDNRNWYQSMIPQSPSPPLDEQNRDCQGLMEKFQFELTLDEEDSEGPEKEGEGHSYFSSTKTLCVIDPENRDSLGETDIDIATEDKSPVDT
Procedure, shortened: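 ACTOne HEK293 cells carry a modified cAMP-gated CNG channel and express endogenous PDE4; plated 1000 cells/well, compounds up to 22.9 uM final. Membrane-potential dye fluorescence (ex 535/em 590) was read; parental cells received 10 uM forskolin + 100 uM RO 20-1724.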

[8] = qHTS Assay for Lipid Storage Modulators (AID 1519; calls by dose curve); conditions: Drosophila S3 cells, BODIPY lipid droplet/cell ratio, laser cytometry, cells loaded with oleic acid; for activity change, negative = inhibition: at 57.5 µM (top of the series)
Procedure, shortened: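 Cells seeded at 5,000 per well were treated with compounds over a concentration series and loaded with oleic acid (400 uM, as added). Lipid droplet fluorescence (488 nm excitation, 500-530 nm channel) was read by laser-scanning cytometry and normalized to 20 uM Triacsin C.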

[9] = molecular target: Dual specificity protein kinase CLK4 (Homo sapiens) (UniProt Q9HAZ1); assay: qHTS Assay for Inhibitors of CDC-like Kinase 4 (Kinase-Glo Assay) (AID 1770); conditions: recombinant Clk4, Kinase-Glo ATP depletion luminescence; series mostly up to 66.7 µM; note: potency is the fitted concentration of half-maximal effect; nearly all actives have a fitted effect of over 65% in size
Dual specificity protein kinase CLK4 (Homo sapiens), sequence (Q9HAZ1 whole entry, looked up): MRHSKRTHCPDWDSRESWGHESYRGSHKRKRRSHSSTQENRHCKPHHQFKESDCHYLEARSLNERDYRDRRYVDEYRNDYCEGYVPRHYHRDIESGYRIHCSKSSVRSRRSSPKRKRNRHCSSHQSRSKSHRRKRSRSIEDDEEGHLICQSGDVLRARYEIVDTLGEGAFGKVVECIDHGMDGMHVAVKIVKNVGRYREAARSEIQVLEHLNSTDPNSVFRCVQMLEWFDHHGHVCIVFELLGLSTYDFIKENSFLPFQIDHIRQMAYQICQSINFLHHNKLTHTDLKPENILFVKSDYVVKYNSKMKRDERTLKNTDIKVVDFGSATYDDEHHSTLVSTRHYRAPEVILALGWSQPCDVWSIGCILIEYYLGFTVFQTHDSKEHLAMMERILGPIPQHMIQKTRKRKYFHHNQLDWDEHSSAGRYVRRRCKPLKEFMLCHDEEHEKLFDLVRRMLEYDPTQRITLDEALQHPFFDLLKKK
Procedure, shortened: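 Recombinant human Clk4 (25 nM) phosphorylated RS repeat peptide (100 uM) with 1 uM ATP in Tris pH 7.5/MgCl2/EGTA/DTT/Triton buffer for 4.5 h at room temperature. Residual ATP was quantified by Kinase-Glo luciferase luminescence.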

[10] = molecular target: Ubiquitin carboxyl-terminal hydrolase 1 (Homo sapiens) (UniProt O94782); assay: Inhibitors of USP1/UAF1: Pilot qHTS (AID 504865); conditions: purified USP1/UAF1, Ub-rhodamine cleavage fluorescence; series mostly up to 54.9 µM;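 note: rhodamine fluorescence freed from ubiquitin-rhodamine substrate followed over time; top concentration of the series differs between compounds; % is set by controls: 0 for no effect and ±100 for the full control effect; nearly all actives have a fitted effect of over 35% in size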
Ubiquitin carboxyl-terminal hydrolase 1 (Homo sapiens), sequence (O94782 whole entry, looked up): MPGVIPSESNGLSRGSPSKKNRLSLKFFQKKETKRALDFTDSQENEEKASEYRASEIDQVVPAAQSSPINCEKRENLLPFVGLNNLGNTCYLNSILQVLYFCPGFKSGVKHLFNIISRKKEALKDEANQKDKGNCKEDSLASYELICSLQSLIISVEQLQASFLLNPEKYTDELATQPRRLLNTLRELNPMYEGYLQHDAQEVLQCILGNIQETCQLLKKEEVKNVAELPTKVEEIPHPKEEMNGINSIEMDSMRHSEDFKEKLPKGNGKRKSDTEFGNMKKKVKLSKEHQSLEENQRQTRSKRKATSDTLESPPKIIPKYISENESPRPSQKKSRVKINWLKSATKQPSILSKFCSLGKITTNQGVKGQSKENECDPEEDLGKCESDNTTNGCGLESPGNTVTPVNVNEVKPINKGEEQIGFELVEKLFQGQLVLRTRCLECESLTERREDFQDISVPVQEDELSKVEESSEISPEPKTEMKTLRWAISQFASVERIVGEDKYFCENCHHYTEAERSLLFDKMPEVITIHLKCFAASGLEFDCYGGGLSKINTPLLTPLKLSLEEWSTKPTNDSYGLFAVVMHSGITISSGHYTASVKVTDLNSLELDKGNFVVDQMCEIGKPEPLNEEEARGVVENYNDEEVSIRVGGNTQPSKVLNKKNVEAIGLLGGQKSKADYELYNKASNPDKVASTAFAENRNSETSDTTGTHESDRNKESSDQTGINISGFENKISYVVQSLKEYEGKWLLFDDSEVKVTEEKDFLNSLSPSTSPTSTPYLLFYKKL
Procedure, shortened: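 USP1/UAF1 complex (1nM) preincubated with compound 15 min at room temperature, then Ub-Rho substrate (150nM final) added. Fluorescence read kinetically at 480/540 nm, 6 reads every 60 seconds. Buffer: 50mM HEPES pH 7.8, 0.5mM EDTA, 0.1 mg/ml BSA, 1mM TCEP, 0.01% Tween-20.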

[11] = Primary qHTS for small molecule stabilizers of the endoplasmic reticulum resident proteome: Secreted ER Calcium Modulated Protein (SERCaMP) assay (AID 1508630); conditions: SH-SY5Y GLuc-SERCaMP (Gaussia luciferase released on ER calcium loss) secretion, thapsigargin, luminescence; series mostly up to 38.4 µM; note: % is set by controls: 0 for no effect and ±100 for the full control effect
Procedure, shortened: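 GLuc-SERCaMP-expressing SH-SY5Y cells, pretreated 16 h with compound, are challenged with thapsigargin to empty ER calcium stores; after 4 h, coelenterazine is added directly to the medium and luminescence is imaged.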

[12] = molecular target: Cytochrome P450 1A2 (Homo sapiens) (UniProt P05177); assay: p450-cyp1a2 (AID 410; calls by dose curve; note: potency is the fitted concentration of half-maximal effect); conditions: recombinant CYP1A2, luciferin-ME demethylation, luminescence; series mostly up to 57 µM
Cytochrome P450 1A2 (Homo sapiens), sequence (P05177 whole entry, looked up): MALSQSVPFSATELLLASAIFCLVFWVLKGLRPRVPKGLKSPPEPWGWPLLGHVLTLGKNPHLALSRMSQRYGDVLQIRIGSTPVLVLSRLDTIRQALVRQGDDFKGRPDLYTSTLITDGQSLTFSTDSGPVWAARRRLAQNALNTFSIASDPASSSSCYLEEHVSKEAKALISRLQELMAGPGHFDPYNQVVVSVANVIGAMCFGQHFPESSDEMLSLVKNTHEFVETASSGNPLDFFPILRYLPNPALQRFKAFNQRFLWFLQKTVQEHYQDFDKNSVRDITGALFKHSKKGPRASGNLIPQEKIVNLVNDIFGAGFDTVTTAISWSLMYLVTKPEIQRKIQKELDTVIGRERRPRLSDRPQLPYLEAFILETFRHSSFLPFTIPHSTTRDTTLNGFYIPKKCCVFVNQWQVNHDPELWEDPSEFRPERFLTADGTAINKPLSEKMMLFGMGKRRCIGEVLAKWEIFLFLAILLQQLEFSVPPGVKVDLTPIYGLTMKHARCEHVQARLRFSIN
Procedure, shortened: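 Luminescent readout of luciferin formed from Luciferin-ME by human CYP1A2; data normalized against complete inhibition by 57 uM furafylline. Enzyme 20nM, substrate 100uM at Km, 100mM KPO4 buffer, 60 min reaction at room temperature.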

[13] = molecular target: Cytochrome P450 3A4 (Homo sapiens) (UniProt P08684); assay: qHTS Assay for Inhibitors and Substrates of Cytochrome P450 3A4 (AID 884); conditions: recombinant CYP3A4, Luciferin-PPXE luminescence; series mostly up to 57.1 µM; note: potency is the fitted concentration of half-maximal effect; nearly all actives have a fitted effect of over 50% in size
Cytochrome P450 3A4 (Homo sapiens), sequence (P08684 whole entry, looked up): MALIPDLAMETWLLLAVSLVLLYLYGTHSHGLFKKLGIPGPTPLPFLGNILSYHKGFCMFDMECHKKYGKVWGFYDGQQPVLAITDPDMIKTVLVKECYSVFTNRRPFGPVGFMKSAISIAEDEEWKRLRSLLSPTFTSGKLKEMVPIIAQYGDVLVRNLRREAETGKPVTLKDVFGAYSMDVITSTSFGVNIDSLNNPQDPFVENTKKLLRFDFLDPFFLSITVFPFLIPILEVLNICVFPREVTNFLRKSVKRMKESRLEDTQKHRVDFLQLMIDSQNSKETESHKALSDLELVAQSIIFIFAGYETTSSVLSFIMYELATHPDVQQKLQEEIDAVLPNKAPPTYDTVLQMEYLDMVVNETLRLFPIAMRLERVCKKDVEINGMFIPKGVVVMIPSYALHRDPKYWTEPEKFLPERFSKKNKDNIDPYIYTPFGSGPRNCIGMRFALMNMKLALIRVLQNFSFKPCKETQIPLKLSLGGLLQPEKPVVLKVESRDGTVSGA
Procedure, shortened: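 20 nM human CYP3A4 with 25 uM Luciferin-PPXE (at KM) in 200 mM KPO4, preincubated 10 min with compound; NADPH regeneration started a 60 min RT reaction. Luciferin detected by luminescence, normalized to 57 uM ketoconazole as full inhibition.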

[14] = molecular target: Cytochrome P450 3A4 (Homo sapiens) (UniProt P08684); assay: qHTS Assay for Activators of Cytochrome P450 3A4 (AID 885); conditions: recombinant CYP3A4, Luciferin-PPXE luminescence, 60 min; series mostly up to 57.1 µM; note: nearly all actives have a fitted effect of over 65% in size
Procedure, shortened: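 20nM CYP3A4 + 25uM Luciferin-PPXE (=KM), 200mM KPO4; cpd 10 min RT; NADPH regen, 60 min RT; stop w/ detection buffer, 20 min; luminescence. Normalized to 57 uM ketoconazole.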

[15] = NFAT Signaling Pathway (AID 444; active = well fitted curve in either direction with a large enough effect, not every such curve was filed as active); conditions: Jurkat NFAT-bla M1, carbachol, beta-lactamase ratio, 5 h; at 7.69 µM (top of the series) unless noted
Procedure, shortened: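 Jurkat cells carrying an NFAT-driven β-lactamase reporter and co-transfected muscarinic M1 receptor were treated with compound plus carbachol (1 uM final, an EC50 level) for 5 h at 37 °C. CCF4 loading followed for 1 h at RT; 460/530 nm ratio gave %activity.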

[16] = molecular target: Dual specificity protein kinase CLK4 (Homo sapiens) (UniProt Q9HAZ1); assay: qHTS Assay for Inhibitors of CDC-like Kinase 4 (ADP-FP Assay) (AID 1795); conditions: Transcreener ADP fluorescence polarization; series mostly up to 50 µM; note: % is set by controls: 0 for no effect and ±100 for the full control effect; nearly all actives have a fitted effect of over 60% in size
Procedure, shortened: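 Recombinant human Clk4 (6.25 nM) phosphorylated RS repeat peptide (100 uM) with 1 uM ATP in Tris pH 7.5/MgCl2/EGTA/DTT/Triton buffer for one hour. ADP was quantified by Transcreener competitive fluorescence polarization against an ADP calibration curve.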

[17] = measured here: cell count channel max response
[18] = measured here: lipid channel max response

CNc1nc(-c2ccc3c(c2)OCO3)nc2ccccc12
inactive: Potency [1] 11.4 µM | activity change, negative = inhibition [2] 28.9% | activity, negative = inhibition [3] -1.35% | Potency [4] > 46 µM | Potency [5] > 46 µM | outcome [6] | Potency [7] | activity change, negative = inhibition [8] -5.22% | Potency [10] | Potency [11]
-1.26%: max response [8, 18]
active: Potency [9] 14.1 µM
2.96%: max response [8, 17]

Cc1cnc(CNc2ncncc2-c2cccc(C#N)c2)cn1
active: Potency [12] 12.6 µM | Potency [13] 2 µM | Potency [9] 28.2 µM
inactive: Potency [1] > 11.4 µM | activity change, negative = inhibition [2] 15% | activity, negative = inhibition [3] 9.2% | Potency [4] > 46 µM | Potency [5] > 46 µM | outcome [6] | Potency [7] | Potency [14] | activity change, negative = inhibition [8] 8.03% | Potency [10] | Potency [11]
20.9%: max response [8, 17]
25.3%: max response [8, 18]

CN(C)c1ncc2ncc(=O)n(C3CC3)c2n1
22.4%: max response [8, 18]
inactive: Potency [1] > 11.4 µM | activity change, negative = inhibition [2] 0.558% | activity change, negative = inhibition [15] -1.2% | activity, negative = inhibition [3] -11.1% | Potency [4] > 9.22 µM | Potency [5] > 46 µM | outcome [6] | Potency [7] | activity change, negative = inhibition [8] 7.21% | Potency [16] | Potency [10] | Potency [11]
15.8%: max response [8, 17]
active: Potency [12] 3.16 µM
